Reference: PubChem BioAssay (NCATS)
Results filed as inconclusive are left out. A number with no mark means an inactive call. Calls of active or inactive are those of the source. The call rests on the fitted dose curve; in most records, active means well fitted inhibition curve with a large enough effect; inconclusive means small, poorly fitted or top-dose-only effect; inactive means flat fitted curve, though single readings scatter. Bridge positions count the residues as written; N and C are the ends. Square brackets hold non-standard residues; d marks the D form. Peptide text beside a SMILES is read from it. * marks the point of attachment. Ileψ(thiazoline)Cys = CC[C@H](C)[C@H](N)C1=N[C@H](C(=O)*)CS1; d(aIle) = CC[C@H](C)[C@@H](N)C(=O)O; dOrn = NCCC[C@@H](N)C(=O)O
Potency means the concentration at half of the fitted maximal effect.

What follows are compounds tested on CP203 (assay: qHTS profiling for inhibitors of Plasmodium falciparum proliferation (AID 504749; further: nearly all actives have a fitted effect of over 60% in size;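 on activity, negative = inhibition: 0% = DMSO vehicle and full inhibition = artemisinin control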)). Conditions: P. falciparum in erythrocytes, SYBR Green DNA, 72 h; series mostly up to 12.8 µM; activity, negative = inhibition: at the top concentration.
Procedure, shortened: (§1)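 Quantitative HTS: compounds pinned into medium, infected erythrocytes added (0.3% parasitemia, 2.5% hematocrit), 72 h culture at 37 C under 5% CO2. Saponin/Triton lysis with SYBR Green I, overnight RT, then fluorescence read.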
With `C[C@H](CCC(=O)O)[C@H]1CC[C@@H]2[C@@H]3[C@@H](O)C[C@H]4C[C@@H](O)CC[C@@]4(C)[C@H]3CC[C@@]21C` the “activity, negative = inhibition” value was 3.14%. With `CN(C/C=C\c1ccccc1)Cc1cccc2ccccc12` the “activity, negative = inhibition” value was -17.2% [at 28.7 µM]. For `C[C@H](C(=O)O)c1cccc(Oc2ccccc2)c1`, the “activity, negative = inhibition” value was 1.36%. For `CC1(C)[C@@H](OC(=O)CCC(=O)O)CC[C@@]2(C)[C@H]1CC[C@@]1(C)[C@H]2C(=O)C=C2[C@H]3C[C@](C)(C(=O)O)CC[C@]3(C)CC[C@@]21C`, the “activity, negative = inhibition” value was 1.1%. With `CCOC(=O)O[C@@H](C)OC(=O)[C@@H]1N2C(=O)[C@@H](NC(=O)[C@@H](N)c3ccccc3)[C@H]2SC1(C)C` the “activity, negative = inhibition” value was -0.145%. `Cc1ccsc1/C=C\C1=NCCCN1C` was tested, and the “activity, negative = inhibition” value was 0.408%. With `Cc1cccc(CN2CCN([C@@H](c3ccccc3)c3ccc(Cl)cc3)CC2)c1` the “activity, negative = inhibition” value was -0.797%. In the case of `C#C[C@]1(O)CC[C@@H]2[C@H]3CCC4=CCCC[C@@H]4[C@@H]3CC[C@@]21C`, the “activity, negative = inhibition” value is reported as 1.71%. `CC[C@H](C)[C@H](N)C1=N[C@H](C(=O)N[C@@H](CC(C)C)C(=O)N[C@@H](CCC(=O)O)C(=O)N[C@@H](C(=O)N[C@H]2CCCCNC(=O)[C@@H](CC(N)=O)NC(=O)[C@@H](CC(=O)O)NC(=O)[C@@H](Cc3cnc[nH]3)NC(=O)[C@@H](Cc3ccccc3)NC(=O)[C@@H]([C@@H](C)CC)NC(=O)[C@@H](CCCN)NC2=O)[C@@H](C)CC)CS1` ({Ileψ(thiazoline)Cys}-LE[d(aIle)]K[dOrn][d(aIle)][dF][dH][dD][dN]; lactam 4-C) was tested, and the “activity, negative = inhibition” value was -0.99%. `O=C(O)COCCN1CCN([C@@H](c2ccccc2)c2ccc(Cl)cc2)CC1` was tested, and the “activity, negative = inhibition” value was 0.762%. In the case of `CCN(CC)CCOC(=O)[C@@H](Cc1cccc2ccccc12)C[C@@H]1CCCO1`, the “activity, negative = inhibition” value is reported as -12.9%. `Clc1ccc([C@H](Cn2ccnc2)OCc2c(Cl)cccc2Cl)c(Cl)c1` was tested, and the Potency was 6.42 µM (active). For `CC[C@H](CO)NCCN[C@@H](CC)CO`, the “activity, negative = inhibition” value was 1.26%.

The compounds below were run on CP211 in the same assay as above. Conditions: P. falciparum in erythrocytes, SYBR Green DNA, 72 h; series mostly up to 12.8 µM; activity, negative = inhibition: at the top concentration.
Procedure, shortened: as §1
In the case of `CN1CCO[C@H](c2ccccc2)c2ccccc2C1`, the “activity, negative = inhibition” value is reported as -12.4%. For `C[C@H](CCC(=O)O)[C@H]1CC[C@@H]2[C@@H]3[C@@H](O)C[C@H]4C[C@@H](O)CC[C@@]4(C)[C@H]3CC[C@@]21C`, the “activity, negative = inhibition” value was 1.61%. In the case of `CCN(CCCCOC(=O)c1ccc(OC)c(OC)c1)[C@@H](C)Cc1ccc(OC)cc1`, the “activity, negative = inhibition” value is reported as -5.39%. For `CCC(=O)OCC(=O)[C@@]1(OC(=O)CC)[C@H](C)C[C@@H]2[C@@H]3[C@H]([C@@H](O)C[C@@]21C)[C@]1(C)C=CC(=O)C=C1C[C@@H]3Cl`, the “activity, negative = inhibition” value was -15.2%. In the case of `C[C@H](C(=O)O)c1cccc(Oc2ccccc2)c1`, the “activity, negative = inhibition” value is reported as 1.72%. For `CC1(C)[C@@H](OC(=O)CCC(=O)O)CC[C@@]2(C)[C@H]1CC[C@@]1(C)[C@H]2C(=O)C=C2[C@H]3C[C@](C)(C(=O)O)CC[C@]3(C)CC[C@@]21C`, the “activity, negative = inhibition” value was 1.45%. With `CCOC(=O)O[C@@H](C)OC(=O)[C@@H]1N2C(=O)[C@@H](NC(=O)[C@@H](N)c3ccccc3)[C@H]2SC1(C)C` the “activity, negative = inhibition” value was 6.45%. In the case of `Cc1ccsc1/C=C\C1=NCCCN1C`, the “activity, negative = inhibition” value is reported as 0.924%. `Cc1cccc(CN2CCN([C@@H](c3ccccc3)c3ccc(Cl)cc3)CC2)c1` was tested, and the “activity, negative = inhibition” value was -9.1%. For `C#C[C@]1(O)CC[C@@H]2[C@H]3CCC4=CCCC[C@@H]4[C@@H]3CC[C@@]21C`, the “activity, negative = inhibition” value was -3.08%. With `CC[C@H](C)[C@H](N)C1=N[C@H](C(=O)N[C@@H](CC(C)C)C(=O)N[C@@H](CCC(=O)O)C(=O)N[C@@H](C(=O)N[C@H]2CCCCNC(=O)[C@@H](CC(N)=O)NC(=O)[C@@H](CC(=O)O)NC(=O)[C@@H](Cc3cnc[nH]3)NC(=O)[C@@H](Cc3ccccc3)NC(=O)[C@@H]([C@@H](C)CC)NC(=O)[C@@H](CCCN)NC2=O)[C@@H](C)CC)CS1` ({Ileψ(thiazoline)Cys}-LE[d(aIle)]K[dOrn][d(aIle)][dF][dH][dD][dN]; lactam 4-C) the “activity, negative = inhibition” value was -2.12%. In the case of `O=C(O)COCCN1CCN([C@@H](c2ccccc2)c2ccc(Cl)cc2)CC1`, the “activity, negative = inhibition” value is reported as 0.372%. `CCN(CC)CCOC(=O)[C@@H](Cc1cccc2ccccc12)C[C@@H]1CCCO1` was tested, and the “activity, negative = inhibition” value was -2.65%. In the case of `C[C@@H](CNC1CCCCC1)OC(=O)c1ccccc1`, the “activity, negative = inhibition” value is reported as -12.6%. `CC[C@H](CO)NCCN[C@@H](CC)CO` was tested, and the “activity, negative = inhibition” value was 0.925%.
